Source: PubChem
HSF1 inhib – HSF1 inhibition | NIH3T3-HGL HSE-luciferase, MG132-induced, luminescence 8 h; active compounds read low | activity change, negative = inhibition, % at 7.5 µM (by protocol) | 300,000 tested, 0.77% active | AID 2098;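 active = more than half of replicate wells show activity change below -50%, luminescence cut by over half; inconclusive = some wells, but at most half, below -50%; inactive = no replicate well below -50%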;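 also: luciferase reports HSF-1 transcriptional activity via heat shock element; 0% = median of DMSO wells and -100% = zero luminescence signal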
HSF1 activator – increases HSF-1 driven luciferase reporter signal. NIH3T3-HGL HSF-1 luciferase reporter, MG132, 8 h; 100% = twice DMSO control signal. activation, % at 9 µM. 300,000 tested, 1.7% active;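 active = mean replicate activation of at least 50% with a set share of replicates each reaching 50%; inconclusive = only one of those two conditions met; inactive = mean below 50% and too few replicates reaching it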;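 also: 0% = median of the neutral control wells and 100% = twice that signal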
AHR act – human AHR activation; AHR-responsive luciferase reporter cells, luminescence; activation, % at 5 µM; 320,000 tested, 2.5% active; P35869; AID 2796; in the data active = activation above about 47%;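 also: 0% = vehicle wells and 100% = reference agonist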
Target sequence (P35869 whole entry, looked up): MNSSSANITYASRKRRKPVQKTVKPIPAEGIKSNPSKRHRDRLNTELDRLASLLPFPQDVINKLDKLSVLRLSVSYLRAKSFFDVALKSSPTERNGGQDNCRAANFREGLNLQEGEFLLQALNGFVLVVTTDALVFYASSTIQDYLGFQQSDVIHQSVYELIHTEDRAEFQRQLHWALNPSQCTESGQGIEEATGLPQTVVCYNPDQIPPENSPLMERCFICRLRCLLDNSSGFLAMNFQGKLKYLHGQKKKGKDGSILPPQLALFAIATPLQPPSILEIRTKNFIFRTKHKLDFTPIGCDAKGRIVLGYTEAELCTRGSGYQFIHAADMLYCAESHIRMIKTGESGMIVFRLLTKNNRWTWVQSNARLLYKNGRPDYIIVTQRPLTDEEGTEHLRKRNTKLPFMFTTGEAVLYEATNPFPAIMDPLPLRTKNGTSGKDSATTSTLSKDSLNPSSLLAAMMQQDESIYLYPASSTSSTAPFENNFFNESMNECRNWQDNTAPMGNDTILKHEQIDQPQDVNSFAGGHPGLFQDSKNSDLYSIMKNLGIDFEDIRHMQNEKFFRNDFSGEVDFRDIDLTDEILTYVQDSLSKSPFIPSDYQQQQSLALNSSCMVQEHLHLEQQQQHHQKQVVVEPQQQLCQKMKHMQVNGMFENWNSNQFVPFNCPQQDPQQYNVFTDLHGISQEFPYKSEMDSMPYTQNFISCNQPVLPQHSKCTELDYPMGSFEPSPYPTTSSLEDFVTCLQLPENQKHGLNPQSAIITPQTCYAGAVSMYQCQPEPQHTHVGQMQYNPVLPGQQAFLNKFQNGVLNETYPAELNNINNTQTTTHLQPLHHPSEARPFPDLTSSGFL
HSP90 refold inh – HSP90 refolding inhibition in rabbit reticulocyte lysate | luciferase refolding luminescence, 3 h | inhibition, % at 5.6 µM | 290,000 tested, 0.91% active | AID 1789;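 active = inhibition above the screen-wide mean plus 3 SD, computed separately per campaign, cut at about 16% in these data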;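 also: 0% = DMSO wells and 100% = 60 µM geldanamycin wells; inhibitors lower the luminescence because luciferase stays unfolded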
GAA850 FXN act – frataxin GAA850 promoter activation. activation, % at 6 µM. HEK293 lucGAA850 FXN promoter luciferase reporter, 24 h; percent of 10 µM SAHA response. 360,000 tested, 0.56% active. AID 540364;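 active = activation above the average of all compounds screened plus 3 SD, cutoff fixed separately per campaign, cut at about 7.5% in these data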;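 also: 0% = DMSO wells and 100% = 10 µM SAHA wells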
NR0B1 inh – inhibitors of human orphan nuclear receptor DAX1 (NR0B1); HEK293 Gal4-DAX1 luciferase reporter, luminescence; inhibition, % at 6.75 µM; AID 504766; P51843; 340,000 tested, 0.99% active;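 active = inhibition above the mean over all tested compounds plus 3 SD, cut at about 4.2% in these data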;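 also: 0% = DAX1-transfected cells with DMSO and 100% = empty-vector control cells with DMSO; inhibition shows as a rise in luminescence from relieved DAX1 repression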
An asterisk follows results filed as active; ? = inconclusive; . = no result shown. Hits are enriched below; roughly 5.9% of the tested compounds scored in any of these assays.

SMILES | HSF1 inhib | HSF1 activator | AHR act | HSP90 refold inh | GAA850 FXN act | NR0B1 inh
Nc1nc(-c2cc3ccccc3o2)cs1 | 48 | 62* | 8 | 15 | 7 | 5.2*
CCOc1ccccc1C=NN=Cc1ccccc1O | -14 | -14 | . | . | 4 | 6.8*
COc1cc2sc(-c3ccc(S(C)(=O)=O)cc3)c(C(=O)NCc3ccc(C)o3)c2cc1OC | . | . | 3 | . | 0 | -2
CC(C)Nc1nc(-c2cccnc2)nc(-c2ccccc2)c1C#N | -2 | -4 | 12 | -2 | 1 | 2
CC1=Nn2c(nnc2-c2cc(-c3ccccc3)n[nH]2)SC1 | 0 | 8 | 79* | -2 | -1 | 1
CCCCn1c(N)c(N(CCOC)C(=O)CCNC(=O)c2ccccc2Cl)c(=O)[nH]c1=O | 0 | 2 | -1 | 3 | -5 | 1
Cc1[nH]c2ccccc2c1C(C[N+](=O)[O-])c1cccs1 (stereo unspecified) | -75* | -79 | 6 | -2 | 3 | -1
Cc1ccc2c(c1)/C(=C/c1ccccc1C)C(=O)N2 | 3 | -2 | 57* | 4 | 1 | 1
Cn1c(=O)c2c(SCc3cccnc3)nc(C3CC3)nc2n(C)c1=O | -4 | -18 | 75* | 1 | 4 | 0
CCC(=O)Nc1cccc(C(=O)/C=C/c2ccc(F)cc2)c1 | 61 | 75* | -2 | 4 | 3 | -3
Oc1ccccc1/C=N/Nc1ccccc1 | -13 | -1 | 5 | -1 | 0 | -1
Cc1ccsc1/C=N/N1CCN(Cc2ccccc2)CC1 | 3 | 16 | -3 | -2 | 4 | 1
Cc1ccc(NCC(=O)N/N=C/c2ccc(OC(=O)c3ccco3)cc2)cc1 | 8 | -6 | 59* | -1 | 5 | 0
COc1cc2c(cc1OC)C(C)N(S(=O)(=O)c1ccc(Cl)nc1)CC2 (stereo unspecified) | 12 | 12 | 3 | 2 | 1 | 0
Cc1ccc(N2CC(C(=O)Nc3nc4ccc(S(C)(=O)=O)cc4s3)CC2=O)cc1 (stereo unspecified) | -80* | -84 | 6 | -3 | -1 | 0
C/C(=N\NC(=O)c1ccccc1O)c1ccc(NC(=O)Cc2ccccc2)cc1 | 15 | 16 | 52* | -1 | 6 | 0
Cc1nn(Cc2ccccc2)c(Cl)c1/C=N/NC(=O)c1cccnc1 | 8 | 19 | 52* | -6 | 4 | -1
CCN1CCN(Cc2ccc(NC(=O)c3ccc(C)c(NC(=O)c4nccn4C)c3)cc2C(F)(F)F)CC1 | -37 | -38 | 0 | . | -2 | 0
COc1cc(C(=O)O/N=C(\N)c2ccc([N+](=O)[O-])cc2)cc(OC)c1OC | 2 | 24 | -2 | 1 | 1 | 0
Cc1cccc(OCC(=O)N2CCc3ccccc3C2)c1C | . | . | . | . | 0 | 3
O=C(CCc1ccccc1)NNC(=O)Cc1ccc(Cl)cc1 | 4 | 2 | -1 | 4 | 2 | -1
O=C(Nc1ccon1)c1csc2c1CCCC2 | 2 | 24 | 8 | 1 | 0 | -1
Cc1ccc(-c2nn(C)c(=O)c3ccccc23)cc1S(=O)(=O)NCCN(C)C | -61* | -67 | 0 | 3 | 1 | 0
Cc1cccc(CNC(=O)CCn2ccc3cc(S(=O)(=O)N4CCCC4)ccc32)c1 | 6 | 4 | 0 | -3 | 0 | 0
COc1ccc(CCNC(=O)COc2ccc(N(C)S(=O)(=O)c3ccc(C)cc3)cc2)cc1 | 8 | 53* | 7 | 0 | 1 | -3
SMILES | HSF1 inhib | HSF1 activator | AHR act | HSP90 refold inh | GAA850 FXN act | NR0B1 inh
CC(OC(=O)c1ccc(S(=O)(=O)NCc2ccco2)cc1)C(=O)Nc1ccccc1 (stereo unspecified) | . | . | 5 | . | -2 | -1
CCc1ccccc1-n1c(SCC(=O)Nc2ccc3c(c2)OCCO3)nc2[nH]ncc2c1=O | -68* | -75 | 5 | 7 | -12 | -2
O=C(COC(=O)CNC(=O)c1ccccc1)NC1CCCC1 | . | . | . | . | -1 | 1
O=C(Nc1cccc(Br)c1)c1ccc(OC2CSC2)cc1 | 40 | 51* | 15 | 2 | . | .
COc1cc(/C=N/Nc2nc(C)nc3c2cnn3-c2ccccc2)ccc1O | . | . | . | 0 | -10 | -4
O=C(Nc1cccnc1)Nc1cccc(F)c1 | 1 | 9 | 46 | 1 | 1 | 3
CC(=O)NCC(=O)N(C)C(C(=O)Nc1ccc(C(C)C)cc1)c1ccccc1 (stereo unspecified) | 4 | -19 | -2 | -4 | 2 | 0
COCC(=O)NCCNc1nc2ccc(C)cc2cc1C | -7 | 4 | 27 | -2 | 4 | 0
O=S(=O)(Nc1ccc(O)cc1)c1cccc2cccnc12 | -10 | 2 | -1 | 2 | -1 | 1
COc1ccc(C#Cc2c(-c3ccsc3)oc3ccc(N4CCOCC4)cc23)cc1 | -12 | -10 | 70* | . | 1 | 1
CC(=O)Nc1ccc(S(=O)(=O)N2CCC(C(=O)NCCc3c[nH]c4ccccc34)CC2)cc1 | 6 | 8 | . | 1 | -1 | -1
COc1ccc(Nc2cc(C)nc3nc(C)nn23)cc1Cl | 5 | -1 | 13 | -2 | -1 | 4.6*
CC(=O)NCCc1cnc[nH]1 | -5 | 4 | 0 | -2 | 10* | 0
Cc1ccc(C(=O)/C=C\NCc2ccccc2)cc1 | 20 | 41 | 0 | -2 | 4 | -1
CCOC(=O)COc1ccccc1/C=C\[N+](=O)[O-] | -61* | -66 | 0 | -2 | -11 | -1
O=C(NC1CCCCCC1)c1ccc(CN2CCOCC2)cc1 | 7 | 11 | 3 | -5 | 6 | 4.6*
COc1cc2c(cc1OC)C(COc1cccc(C(F)(F)F)c1)NCC2 (stereo unspecified) | 9 | 9 | 12 | 6 | -1 | -1
COc1ccccc1C(=O)Nc1ccc2c(c1)C(=O)NC2=O | 6 | 14 | 58* | -2 | 0 | -1
CC(C)[C@H](NC(=O)N1CCn2c1nc1ccccc12)C(=O)N[C@@H](C(=O)O)c1ccccc1 | 4 | -2 | 1 | -4 | 2 | 4
COc1ccc(-c2cc3ccc(OCC(C)=O)cc3oc2=O)cc1 | 28 | 62* | 2 | 9 | 4 | 3
O=[N+]([O-])CC(=Nc1ccc(F)cc1)N/N=C\c1oc(O)c2ccccc12 | 0 | -12 | 54* | 0 | . | .
CC(OC(=O)c1ccco1)C(=O)Nc1nc(-c2ccccc2)cs1 (stereo unspecified) | . | . | 2 | . | 3 | 2
CCc1nnc(SCC(=O)Nc2ccc3c(c2)OCO3)n1CC | -3 | -10 | 50* | -3 | 0 | 1
CNC(=S)N(Cc1ccco1)Cc1cc2cc3c(cc2[nH]c1=O)OCCO3 | 14 | 11 | 37 | 3 | 1 | 0
COc1cccc(C(=O)N=c2sc3c(C)ccc(OC)c3n2C)c1 | 17 | 43 | 29 | . | 7 | 1
CN1CCN(C(=O)C2=C[C@H](C3CC3)C[C@H](OCc3ccc(CO)cc3)O2)CC1 | 0 | 13 | 2 | . | 0 | 1
CCCCNc1nc(N(C)c2ccccc2)nc(-n2ccnc2)n1 | -5 | 0 | 61* | -1 | 4 | 0
COc1ccc(-c2cn3c(C)c(C(=O)N4CCN(c5ccc(F)cc5)CC4)sc3n2)cc1 | 10 | 18 | 8 | 68* | 0 | 2
COc1ccc2[nH]c(-c3cccc(F)c3)cc(=O)c2c1 | 6 | -7 | 58* | -4 | 2 | 3
